Data as given in PubChem BioAssay AID1159580 (chemical genetic matrix, 2015).
The whole screen tested about 5,500 compounds, of which about 2,000 (36%) were called active. Inconclusive results (about 18%) are left out. No stated cut-off is given here; in the data, active means normalized growth mostly below about 0.91 (no sharp cut-off); inconclusive means no clear call, values can overlap the other calls; inactive means mostly above about 0.92. Some of the results follow.

Assay: chemical genetic growth profiling, strain panel (AID 1159580);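 further: tested at 20 µM; growth read once vehicle control cultures reached saturation at 30 °C; 1 = growth at the plate median or of vehicle wells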
Conditions: growth OD

Measured: normalized growth

N[C@@H](Cc1ccc(O)c(O)c1)C(=O)O
inactive: S. cerevisiae deletion strains, locus YJR075W, strain HOC1, stronger effect = lower value 1 | S. cerevisiae deletion strains, locus YKL009W, strain mrt4, stronger effect = lower value 0.961 | S. cerevisiae deletion strains, locus YKL068W, stronger effect = lower value 0.979 | S. cerevisiae deletion strains, locus YKL085W, strain MDH1 (second series), stronger effect = lower value 1 | S. cerevisiae deletion strains, locus YKL085W, strain MDH1, stronger effect = lower value 1 | S. cerevisiae deletion strains, locus YKL160W, strain elf1, stronger effect = lower value 1.01 | S. cerevisiae deletion strains, locus YKL190W, strain CNB1, stronger effect = lower value 0.964 | S. cerevisiae deletion strains, locus YKR001C, strain vps1, stronger effect = lower value 1 | S. cerevisiae deletion strains, locus YKR026C, strain gcn3, stronger effect = lower value 0.989 | S. cerevisiae deletion strains, locus YKR091W, strain srl3, stronger effect = lower value 0.998 | S. cerevisiae deletion strains, locus YLL001W, strain dnm1, stronger effect = lower value 0.983 | S. cerevisiae deletion strains, locus YLL026W, stronger effect = lower value 0.995 | S. cerevisiae deletion strains, locus YLL041C, strain sdh2, stronger effect = lower value 1 | S. cerevisiae deletion strains, locus YLR027C, strain aat2, stronger effect = lower value 1.01 | S. cerevisiae deletion strains, locus YLR039C, strain RIC1, stronger effect = lower value 0.91 | S. cerevisiae deletion strains, locus YLR058C, strain SHM2, stronger effect = lower value 0.996 | S. cerevisiae deletion strains, locus YLR102C, strain apc9, stronger effect = lower value 0.991 | S. cerevisiae deletion strains, locus YLR113W, strain HOG1, stronger effect = lower value 0.93 | S. cerevisiae deletion strains, locus YLR221C, strain rsa3, stronger effect = lower value 0.999 | S. cerevisiae deletion strains, locus YLR258W, strain gsy2, stronger effect = lower value 0.985 | S. cerevisiae deletion strains, locus YLR262C, strain YPT6 (second series), stronger effect = lower value 1.01 | S. cerevisiae deletion strains, locus YLR262C, strain YPT6, stronger effect = lower value 0.898 | S. cerevisiae deletion strains, locus YLR268W, strain sec22, stronger effect = lower value 1 | S. cerevisiae deletion strains, locus YLR320W, strain mms22, stronger effect = lower value 1.01 | S. cerevisiae deletion strains, locus YLR330W, strain CHS5, stronger effect = lower value 0.987 | S. cerevisiae deletion strains, locus YLR342W, strain FKS1 (second series), stronger effect = lower value 0.949 | S. cerevisiae deletion strains, locus YLR342W, strain FKS1, stronger effect = lower value 1.01 | S. cerevisiae deletion strains, locus YLR357W, strain rsc2, stronger effect = lower value 0.975 | S. cerevisiae deletion strains, locus YLR370C, strain arc18, stronger effect = lower value 1 | S. cerevisiae deletion strains, locus YLR371W, strain rom2, stronger effect = lower value 0.975 | S. cerevisiae deletion strains, locus YLR384C, strain iki3, stronger effect = lower value 1 | S. cerevisiae deletion strains, locus YLR418C, strain cdc73, stronger effect = lower value 1.04 | S. cerevisiae deletion strains, locus YML016C, strain PPZ1, stronger effect = lower value 0.991 | S. cerevisiae deletion strains, locus YML032C, strain rad52, stronger effect = lower value 0.991 | S. cerevisiae deletion strains, locus YML120C, strain ndi1, stronger effect = lower value 1 | S. cerevisiae deletion strains, locus YML124C, strain tub3, stronger effect = lower value 0.996 | S. cerevisiae deletion strains, locus YMR058W, strain fet3, stronger effect = lower value 0.993 | S. cerevisiae deletion strains, locus YMR078C, strain ctf18, stronger effect = lower value 0.995 | S. cerevisiae deletion strains, locus YMR125W, strain sto1, stronger effect = lower value 0.976 | S. cerevisiae deletion strains, locus YMR129W, stronger effect = lower value 0.986 | S. cerevisiae deletion strains, locus YMR205C, strain PFK2, stronger effect = lower value 0.982 | S. cerevisiae deletion strains, locus YMR223W, strain ubp8, stronger effect = lower value 1.01 | S. cerevisiae deletion strains, locus YMR231W, strain pep5, stronger effect = lower value 0.992 | S. cerevisiae deletion strains, locus YMR263W, strain SAP30, stronger effect = lower value 0.982 | S. cerevisiae deletion strains, locus YMR307W, strain GAS1, stronger effect = lower value 0.921 | S. cerevisiae deletion strains, locus YNL067W, strain RPL9B, stronger effect = lower value 0.982 | S. cerevisiae deletion strains, locus YNL071W, strain lat1, stronger effect = lower value 1.02 | S. cerevisiae deletion strains, locus YNL128W, strain TEP1, stronger effect = lower value 0.954 | S. cerevisiae deletion strains, locus YNL153C, strain GIM3, stronger effect = lower value 0.991 | S. cerevisiae deletion strains, locus YNL183C, strain NPR1, stronger effect = lower value 0.923 | S. cerevisiae deletion strains, locus YNL209W, strain ssb2, stronger effect = lower value 1.01 | S. cerevisiae deletion strains, locus YNL233W, strain BNI4, stronger effect = lower value 1 | S. cerevisiae deletion strains, locus YNL248C, strain rpa49, stronger effect = lower value 0.99 | S. cerevisiae deletion strains, locus YNL250W, strain rad50, stronger effect = lower value 0.98 | S. cerevisiae deletion strains, locus YNL271C, strain bni1, stronger effect = lower value 0.987 | S. cerevisiae deletion strains, locus YNL298W, strain CLA4, stronger effect = lower value 0.995 | S. cerevisiae deletion strains, locus YNL307C, strain MCK1, stronger effect = lower value 1 | S. cerevisiae deletion strains, locus YNL322C, strain KRE1 (second series), stronger effect = lower value 0.99 | S. cerevisiae deletion strains, locus YNL322C, strain KRE1, stronger effect = lower value 0.989 | S. cerevisiae deletion strains, locus YNR049C, strain mso1, stronger effect = lower value 1 | S. cerevisiae deletion strains, locus YNR052C, strain pop2, stronger effect = lower value 1 | S. cerevisiae deletion strains, locus YOL006C, strain TOP1, stronger effect = lower value 0.753 | S. cerevisiae deletion strains, locus YOL012C, strain htz1 0.813 | S. cerevisiae deletion strains, locus YOL147C, strain pex11, stronger effect = lower value 1 | S. cerevisiae deletion strains, locus YOR001W, strain rrp6, stronger effect = lower value 0.996 | S. cerevisiae deletion strains, locus YOR061W, strain CKA2, stronger effect = lower value 0.992 | S. cerevisiae deletion strains, locus YOR069W, strain VPS5, stronger effect = lower value 1 | S. cerevisiae deletion strains, locus YOR070C, strain gyp1, stronger effect = lower value 0.998 | S. cerevisiae deletion strains, locus YOR080W, strain dia2, stronger effect = lower value 0.993 | S. cerevisiae deletion strains, locus YOR083W, strain WHI5, stronger effect = lower value 1.01 | S. cerevisiae deletion strains, locus YOR106W, strain vam3, stronger effect = lower value 0.996 | S. cerevisiae deletion strains, locus YOR136W, strain idh2, stronger effect = lower value 1 | S. cerevisiae deletion strains, locus YOR144C, strain elg1, stronger effect = lower value 0.996 | S. cerevisiae deletion strains, locus YOR184W, strain ser1, stronger effect = lower value 0.982 | S. cerevisiae deletion strains, locus YOR231W, strain MKK1, stronger effect = lower value 0.942 | S. cerevisiae deletion strains, locus YOR265W, strain rbl2, stronger effect = lower value 0.998 | S. cerevisiae deletion strains, locus YOR270C, strain vph1, stronger effect = lower value 1.02 | S. cerevisiae deletion strains, locus YOR290C, strain snf2, stronger effect = lower value 0.933 | S. cerevisiae deletion strains, locus YOR316C, strain cot1, stronger effect = lower value 0.995 | S. cerevisiae deletion strains, locus YPL051W, strain arl3, stronger effect = lower value 0.994 | S. cerevisiae deletion strains, locus YPL055C, strain LGE1, stronger effect = lower value 0.92 | S. cerevisiae deletion strains, locus YPL078C, strain atp4, stronger effect = lower value 1.01 | S. cerevisiae deletion strains, locus YPL106C, strain sse1, stronger effect = lower value 0.96 | S. cerevisiae deletion strains, locus YPL240C, strain hsp82, stronger effect = lower value 0.995 | S. cerevisiae deletion strains, locus YPL241C, strain CIN2, stronger effect = lower value 0.987 | S. cerevisiae deletion strains, locus YPL256C, strain CLN2, stronger effect = lower value 0.929 | S. cerevisiae deletion strains, locus YPR119W, strain clb2, stronger effect = lower value 1 | S. cerevisiae deletion strains, locus YPR141C, strain kar3, stronger effect = lower value 0.98 | S. cerevisiae deletion strains, locus YPR163C, strain tif3, stronger effect = lower value 1.01 | S. cerevisiae deletion strains, locus YPR167C, strain met16, stronger effect = lower value 1.01 | S. cerevisiae deletion strains, strain wtn01, stronger effect = lower value 1.01 | S. cerevisiae strains, strain wild type, stronger effect = lower value 0.955
